Compound activity deposited in PubChem BioAssay by several laboratories.
Jurkat NFkB inh = inhibitors of induced NF-kB luciferase reporter, primary screen, TCR NF-kB activation inhibitor project, cell-based, luminescence, uHTS; Jurkat, PMA/ionomycin-induced NF-kB luciferase reporter; inhibition, % at 4 µM; 330,000 tested, 0.53% active; AID 435003, 2010; in the data active means inhibition above about 50%
697 NFkB inh = inhibitors of PMA/ionomycin-induced NF-kB reporter, 697 cells, primary screen, B-cell NF-kB inhibitor project, cell-based, luminescence, uHTS; 330,000 tested, 0.33% active; 697 B-cell NF-kB luciferase reporter, 16 h; AID 435022, 2010; inhibition, % at 4 µM; in the data active means inhibition above about 35%
ANO1 activ = TMEM16A chloride channel activators or potentiators, primary screen, cell-based, HTS; Anoctamin-1 (Mus musculus), Q8BHY3; B-score at 10 µM; 340,000 tested, 0.3% active; HEK293 TMEM16A/YFP-H148Q/I152L, iodide quench fluorescence; stronger effect = lower value;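 active means fluorescence-ratio B-score plate-corrected deviation score at least 3 library SD below zero, with starting fluorescence score within 5 deviations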;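 further: channel opened by trigger with iodide after compound preincubation; score built on the fluorescence ratio of max minus min over baseline; more negative score means more quench and so TMEM16A activation or potentiation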
aSyn 5UTR inh = MLPCN primary screen, SNCA 5' untranslated region; inhibition, % (tested at 7.5 µM); 300,000 tested, 0.82% active; AID 1813, 2009; alpha-synuclein 5'UTR reporter, inhibitor activity; in the data active means inhibition above about 60%;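 further: H4 neuroglioblastoma cells stably carrying SNCA 5'UTR luciferase fusion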
KLF5 inh = KLF5 expression inhibitors, primary screen, DLD-1 cells, luminescence. DLD-1 KLF5 promoter-luciferase reporter. inhibition, % at 5 µM. 290,000 tested, 0.23% active. AID 1700, 2009;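 active means inhibition above a per-plate limit of that plate's mean compound inhibition plus 3 SD, cut at about 60% in these data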;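 further: higher means less KLF5 promoter-driven luciferase light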
TMEM16A inh = TMEM16A chloride channel inhibitors, primary screen, cell-based, HTS; normalized B-score (activity score, 25-100; higher = stronger inhibition) at 10 µM; 310,000 tested, 1.2% active; HEK293 TMEM16A/YFP iodide influx fluorescence, ionomycin; AID 588511, 2011;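 active means ratio plate-corrected score three or more library SD toward inhibition, starting fluorescence score within five deviations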;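 further: score derived from kinetic fluorescence span divided by baseline fluorescence per well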
697 NFkB conf = PMA/ionomycin-induced NF-kB reporter inhibitors, 697 retest, confirmation, B-cell NF-kB inhibitor project, cell-based, luminescence, single concentration; shares compounds with 697 NFkB inh; 697 B-cell NF-kB luciferase, 16 h; inhibition, % at 4 µM; 2,000 tested, 35% active; AID 449746, 2010; in the data active means inhibition mostly above about 28%, no sharp cut-off; inactive means mostly below about 22%
Each line names hits and unclear results; the compound was inactive in the other large screens (follow-up assays come after a bar, where shown). Rows were chosen to be rich in hits. Some 2.5% of all compounds tested hit in one or more screens of this group.

COc1ccc(/C=C/C(=O)OCC(=O)NC(C)CCc2ccccc2)cc1 (configuration not stated)	none (no result: aSyn 5UTR inh, KLF5 inh, TMEM16A inh)
Cn1c(=O)n(C)c2cc(NC(=O)CSc3nnc(-c4ccccc4O)n3-c3ccccc3)ccc21	697 NFkB inh 36 | 697 NFkB conf 41
c1ccc2c(c1)CCN(c1nc3cc4c(cc3s1)OCCO4)C2	aSyn 5UTR inh 75 | 697 NFkB conf inactive
CC1(C)c2ccccc2-c2nc3ccccc3cc2C1N1CCOCC1 (configuration not stated)	none (no result: Jurkat NFkB inh, 697 NFkB inh, aSyn 5UTR inh, KLF5 inh, TMEM16A inh)
COc1cccc(-c2cc(N3C(=O)Nc4ccccc4N3O)n[nH]2)c1	none
COc1ccc2cc(C(=O)Nc3ccccc3)sc(=O)c2c1OC	none
CCN(C(=O)CN1C(=O)NC2(CCc3ccccc32)C1=O)C1CCCCC1 (configuration not stated)	697 NFkB inh 42 (no result: KLF5 inh) | 697 NFkB conf inactive
COc1ccccc1OCCn1cc(C#N)c2ccccc21	none
CCOc1ccc(C(C)=O)cc1Cn1nc(C(=O)O)c2ccccc2c1=O	697 NFkB inh 35 | 697 NFkB conf inactive
COc1ccc(COC(=O)C2CCN(S(=O)(=O)c3ccc(OC)c(OC)c3)CC2)cc1	none (no result: aSyn 5UTR inh, KLF5 inh, TMEM16A inh)
N#CC(C(=O)NCCc1ccccc1)c1nc2ccccc2nc1N1CCOCC1 (configuration not stated)	none
CCCCC(=O)Nc1nc2c(OC)cc([N+](=O)[O-])cc2s1	none
COc1ccccc1CNC(=O)c1cc(C)nc2ccccc12	none
C=CCN(c1ccccc1C(=O)NCC(=O)O)S(=O)(=O)c1ccccc1C	none
O=C(Nc1nc2ccccc2[nH]1)c1ccccc1OC(F)F	none
C#CCn1c(S(=O)(=O)Cc2ccc(F)cc2)nc(-c2ccccc2)c1-c1ccccc1	none | 697 NFkB conf inactive
CC(C)(C)c1ccc(C(=O)Nc2cccnc2)cc1	none
Cc1cc(NC(=O)C2CC(c3cccc(Br)c3)=NO2)no1 (configuration not stated)	none
Cc1ccc(CNc2nc3ccccc3s2)s1	aSyn 5UTR inh 78 | 697 NFkB conf inactive
CCOc1ncccc1C(=O)Nc1nnc(C2CC2)s1	697 NFkB inh 39 | 697 NFkB conf inactive
Cc1occc1C(=O)N1CCN(C(=O)C2CCCO2)CC1 (configuration not stated)	none
COc1cc(/C=C2\C(=N)N3N=C(S(C)(=O)=O)SC3=NC2=O)cc(OC)c1OCCOc1ccc(C)cc1	none
Cc1ccccc1OCCC(=O)OCC(=O)NC1CCCCC1	none (no result: KLF5 inh)
CN1CCN(c2ccc(C(F)(F)F)cc2NC(=O)c2ccco2)CC1	none
Cc1ccc2nc3n(c(=O)c2c1)-c1cc(Cl)ccc1C(=O)NC3Cc1ccc(O)cc1 (configuration not stated)	none (no result: ANO1 activ, aSyn 5UTR inh, KLF5 inh, TMEM16A inh)
Cc1ccc(S(=O)(=O)N2CCOCC2)cc1NC(=O)CSCc1c(C)noc1C	none (no result: aSyn 5UTR inh, KLF5 inh, TMEM16A inh)
COCCCN=C1NN=C(c2cc(C)n(-c3ccccc3F)c2C)CS1	none
CCOCC(=O)Nc1nc2ccc(C)cc2s1	none
COc1ccc(C(=O)NCC(=O)OCC(=O)c2c(C)[nH]c3ccccc23)cc1OC	none (no result: aSyn 5UTR inh, KLF5 inh, TMEM16A inh)
Cc1cc(C(=O)COC(=O)c2ccccc2Br)c(C)n1CC1CCCO1 (configuration not stated)	none
Cc1ccc(-c2nc3nc4ccccc4nc3n2Cc2ccco2)cc1	none | 697 NFkB conf inactive
CCCCC(=O)NC(c1ccco1)c1cc(Cl)c2cccnc2c1O (configuration not stated)	none
CCCCN(C(=O)c1cc(CN2C(=O)c3ccccc3C2=O)ccc1OC)c1c(N)n(CC(C)C)c(=O)[nH]c1=O	none (no result: Jurkat NFkB inh, 697 NFkB inh, aSyn 5UTR inh, KLF5 inh, TMEM16A inh)
